Shown is part of a subset that was picked to be rich in hits.
PKM2 inhibitor: PKM2 (human) enzyme inhibition. purified PKM2, ATP generation, Kinase-Glo luminescence. Potency, µM (titrated, usually from 57.5 µM), without a hit: at the top dose activity change, negative = inhibition, actives largely listed as inhibitors. P14618. 260,000 compounds, 0.058% hits; note: potency is the fitted concentration of half-maximal effect; nearly all actives have a fitted effect of over 60% in size
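Enzyme run at intermediate activity with final 0.1 mM ADP, 0.5 mM PEP (50 mM imidazole pH7.2, 50 mM KCl, 7 mM MgCl2), incubated 1 h at r.t. ATP formed read by Kinase-Glo luminescence, normalized to no-enzyme (full inhibition) and uninhibited wells.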
PKM2 inh dose: PKM2 (human) inhibition, concentration-response confirmation; Potency, µM (doses to about 57.5 µM), for inactives: at the highest dose activity change, negative = inhibition, actives largely listed as inhibitors; AID 2263; purified hPK-M2, Kinase-Glo ATP luminescence, 1 h; shares compounds with PKM2 inhibitor; 55 compounds, 50% hits
FLuc counter: counter-screen for pyruvate kinase M2 inhibitors: firefly luciferase inhibition. shares compounds with PKM2 inhibitor. Potency, µM (titrated, usually from 57.5 µM), for the others: top-dose activity, negative = inhibition, hits mostly inhibitors. 55 compounds, 30% hits. Kinase-Glo firefly luciferase, luminescence, 8 min
PKM2 LDH couple: blocks human pyruvate kinase M2 in LDH-coupled assay | purified hPK-M2, LDH-coupled NADH fluorescence kinetic | 55 tested, under 10 active | Potency, µM (top dose mostly 57.5 µM), inactives show top-dose activity change, negative = inhibition, actives largely listed as inhibitors | AID 2267 | shares compounds with PKM2 inhibitor
The depositor's hits bear a star; ? = inconclusive. Calls come from the whole dose curve; as a rule, active = well fitted curve in the direction sought with a large enough effect; inconclusive = small, poorly fitted or top-dose-only effect, or another doubt; inactive = no such curve, though single readings can be large; an effect the other way counts as inactive or inconclusive.

SMILES	PKM2 inhibitor	others
Nn1c(COc2ccc(Cl)cc2)n[nH]c1=S	79%
Cc1ccccc1N(CC(=O)NC1CCCC1)C(=O)c1csnn1	58%
O=C1c2ccccc2C(=O)N1SC1CCCCC1	35%
COc1cc(OC)c(OC)cc1CN1CCN(C(=O)Cc2ccccc2)CC1	32%
O=c1c2ccccc2[se]n1-c1ccccc1	6.3µM*	PKM2 inh dose=5.8µM*;FLuc counter=21µM*;PKM2 LDH couple=?
